Laboratory results: PubChem BioAssay AID623868 (Vanderbilt High Throughput Screening Facility, 2012)
In all, about 2,100 compounds went through this assay and about 760 (36%) were called active.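 How the source made its calls: active means thallium-flux fluorescence traces judged by eye to show enhanced or reduced glutamate response, manual score 1 or -1, so both directions (some results past the limit were not filed as active); inactive means the rest, including fluorescent or raised-baseline compounds.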 These entries were drawn from the full list.

Assay: thallium influx changes without GIRK channels – cell-based, HEK-293 rmGlu8, no GIRK, thallium flux, counter-screen for GIRK activator project, confirmation (AID 623868);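 further: extra codes mark interference with 3 for fluorescent and 4 for baseline rise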
Conditions: thallium flux fluorescence, at 10 µM, actives lie on both sides, codes: 1 enhancer, -1 blocker, 0 none, thallium stimulus containing EC20 glutamate

Structure (SMILES)	manual score
Cc1conc1NC(c1cccs1)c1ccc2cccnc2c1O (stereo not given)	0.5 (inactive)
CC1CCN(c2ccccc2NC(=S)NC(=O)c2cccs2)CC1	1 (active)
O=C(NCCSc1c[nH]c2ccccc12)c1ccco1	0 (inactive)
O=C(O)c1oc2ccccc2c1CSc1ccccn1	0 (inactive)
COc1ccccc1NC(=O)COc1ccc(Br)cc1CO	0 (inactive)
Cc1nc2ccccn2c1-c1csc(NCc2ccco2)n1	-0.5 (inactive)
CC1CN(S(=O)(=O)c2ccc(C(=O)Nc3nnc(-c4ccc5c(c4)CCCC5)o3)cc2)CC(C)O1 (stereo not given)	1 (active)
CCOC(=O)C1=NNC(C(=O)c2ccc(OC)cc2)C1c1ccccc1 (stereo not given)	0 (inactive)
CCOC(=O)C1CCN(C(=O)N(C)C)CC1	0 (inactive)
O=c1[nH]c(CS(=O)(=O)c2ccccc2)nc2ccccc12	0 (inactive)
Cc1ccccc1CNC(=O)Nc1cccs1	0 (inactive)
COc1ccc(/C=C2\SC(=O)NC2=S)cc1OC	1 (active)
Cc1cc(O)c(C(C[N+](=O)[O-])c2ccc(Cl)cc2Cl)c(=O)o1 (stereo not given)	0 (inactive)
CC1(C)Cc2cccc(OCC(=O)Nc3ccccc3N3CCOCC3)c2O1	0 (inactive)
CCOc1cc(C(=O)NCc2ccncc2)cc(OCC)c1OCC	0 (inactive)
Cn1c(=O)c(NCCc2ccccc2)c2c3c(cccc31)C(=O)c1ccccc1-2	3 (inactive)
CCOc1cccc(C(=O)NC(=S)Nc2ccccc2)c1	0 (inactive)
CC(/C=N/NC(=O)c1c(Br)cnn1C)=C\c1ccccc1	0 (inactive)
O=C(Nc1ccc2[nH]c(=S)sc2c1)c1ccccc1	1 (active)
Cc1cc(C)n(CC(=O)O)n1	0 (inactive)
O=C(Nn1cnnc1)c1cc2cc(Br)ccc2oc1=O	0 (inactive)
CCN(C(=O)c1cc(Cl)ccc1OC)C1CCCCC1	0 (inactive)
O=C(Nc1ccc(OCC(=O)N2CCC(Cc3ccccc3)CC2)cc1)c1ccco1	0 (inactive)
COc1cccc(C(=O)NC(=S)Nc2ccc([N+](=O)[O-])cc2C)c1	1 (active)
COC(=O)c1ccccc1NC(=S)NC(=O)c1ccc(C)cc1	1 (active)
N#CCCN(Cc1ccccc1)C(=S)NC(=O)c1ccccc1	1 (active)
O=C(c1csc2c1CCCC2)N1CCN(c2ccc(F)cc2)CC1	0 (inactive)

Structure (SMILES)	manual score
COc1ccccc1/C=C/C=N\N1CCN(Cc2ccccc2Cl)CC1	0 (inactive)
O=C1c2ccccc2C(=O)N1Nc1ccccc1	0 (inactive)
N#CC1=C(N)Oc2n[nH]c(-c3cccs3)c2C1c1ccco1 (stereo not given)	3 (inactive)
COc1cccc2sc(Nc3nc(-c4ccccn4)cs3)nc12	1 (active)
CCn1c(SCC(N)=O)nc2sc3c(c2c1=O)CCCC3	1 (active)
COC(=O)c1sc(N2C(=O)C(O)=C(C(=O)c3ccc(C)o3)C2c2ccc(F)cc2)nc1C (stereo not given)	-1 (active)
CC12CC3(C)CC(C)(C1)CC(C(=O)NC(=S)N1CCOCC1)(C2)C3	1 (active)
CC1=NN(C(N)=S)C(=O)C1N=Nc1ccc(C)cc1C (stereo not given)	1 (active)
COc1ccccc1NC(=S)NCCc1ccc(Cl)cc1	0 (inactive)
Cc1ccc(-c2[nH]n3c(=O)c4c(nc3c2C)CCCC4)cc1	0 (inactive)
O=C(CCCc1nc(-c2ccc(Cl)cc2)no1)N1CCOCC1	0 (inactive)
S=C(Nc1cccc(Cl)c1)Nc1ccccc1Oc1ccccc1	0 (inactive)
Cc1cc(NC(=O)COc2ccc(Cl)cc2Cl)n(-c2ccccc2)n1	0 (inactive)
Cn1c(C(=O)OC(C(=O)NC2CCCCC2)c2ccncc2)cc2sccc21 (stereo not given)	0 (inactive)
S=c1[nH]ccn1-c1cccc(Cl)c1	0 (inactive)
Cc1cccc(C(=O)N2CCC(Cc3ccccc3)CC2)c1[N+](=O)[O-]	0 (inactive)
Brc1ccc(-c2nnc3c4ccccc4nc(N4CCOCC4)n23)cc1	0 (inactive)
CN(C(=S)NC(=O)c1ccccc1Br)C1CCCCC1	1 (active)
CCOc1cc(C)nc(N2CCN(C3CCCCC3)CC2)n1	0 (inactive)
CC(C)n1c(O)c(N=Nc2ccccn2)c2ccccc21	0 (inactive)
CC(c1ccccc1)n1c(SCC(=O)N2CC(=O)Nc3ccccc32)nc2ccccc2c1=O (stereo not given)	0 (inactive)
CC1=NN(C(N)=S)C(=O)C1N=Nc1ccccc1C (stereo not given)	1 (active)
O=C(O)CN=C(NS(=O)(=O)c1ccccc1)c1ccccc1	0 (inactive)
CCCN(CCC)CC(O)Cn1cc(/C=C/C(=O)c2cccs2)c2ccccc21 (stereo not given)	3 (inactive)
CC1CN(C(=O)C2CCCCC2)C(C)CN1C(=O)C1CCCCC1 (stereo not given)	0 (inactive)
Cc1ccc(C)c(N=C2CCCN2Cc2ccccc2)c1C#N	-1 (active)
O=C(C1CCN(c2ncnc3c2sc2cccc(F)c23)CC1)N1CCOCC1	-0.5 (inactive)

Structure (SMILES)	manual score
CN(C)c1nc2n(c(=O)n1)C(C#N)CS2 (stereo not given)	0 (inactive)
CCOC(=O)C1=C(C)N=C2SCCC(=O)N2C1c1sccc1C (stereo not given)	-1 (active)
N=C1/C(=C/c2cccs2)C(=O)N=C2SN=C(SCc3ccccc3)N12	1 (active)
Cc1ccc2cccc(Oc3nnnn3-c3ccccc3)c2n1	0 (inactive)
Cc1cccc(N2C(N)=NC(N)=NC23CCCCC3)c1	0 (inactive)
Cc1cccc(OCCn2c(=S)[nH]c3ccccc32)c1	0 (inactive)
CC(Nc1nc(N2CCCC2)nc2ccccc12)c1ccccc1 (stereo not given)	0 (inactive)
Cc1oc(-c2cccc(Cl)c2)nc1CN1CCCC(C(=O)NCc2ccco2)C1 (stereo not given)	-1 (active)
Cc1cc([N+](=O)[O-])ccc1NC(=S)NC(=O)Cc1ccccc1	1 (active)
CCSc1nnc(NC(=O)NC(CC)(C(F)(F)F)C(F)(F)F)s1	0 (inactive)
O=C(CSCc1ccccc1)N=Nc1c(O)[nH]c2ccccc12	1 (active)
COc1ccc(CO/N=C/c2c(C)[nH]c(=O)[nH]c2=O)cc1	0 (inactive)
O=C(Nc1ccccc1C(=O)N/N=C/c1ccco1)c1ccccc1	1 (active)
CN(CC(=O)Nn1cnnc1)S(=O)(=O)c1ccc(Br)cc1	0 (inactive)
O=C(CSc1nc(-c2ccc(F)cc2)cs1)N1CCOCC1	0 (inactive)
Cc1ccc(N2C=Nc3ccc(C)c4nc(C)cc2c34)cc1	-1 (active)
CCOc1ccc2nc(/N=C/c3c(C)[nH]n(-c4ccc(C)cc4)c3=O)sc2c1	1 (active)
O=C(Cc1ccccc1)N/N=C/c1cccn1-c1ccc([N+](=O)[O-])cc1	0 (inactive)
CCOC(=O)C1CCCN(c2nc(C)nc3c2oc2ccccc23)C1 (stereo not given)	0 (inactive)
CCOc1ccc(NC(=O)CCC(=O)c2ccc(-c3ccccc3)cc2)cc1	0 (inactive)
CSc1cccc(NC(=O)COc2ccccc2)c1	0 (inactive)
Cc1ccc(C)c(NC(=S)NNC(=O)c2cc3c(s2)CCC(C)C3)c1 (stereo not given)	1 (active)
O=C(NC(NC(=S)Nc1ccc(Cl)cc1Cl)C(Cl)(Cl)Cl)c1cccc([N+](=O)[O-])c1 (stereo not given)	1 (active)
Cc1ccc(NC(=O)CSc2nnc(CCNC(=O)OC(C)(C)C)o2)c(C)c1	0 (inactive)
CC1CC(=S)Nc2ccccc2N1Cc1ccccc1 (stereo not given)	0 (inactive)
CCCCN(CCCC)c1ccc(C(=O)c2ccccc2C(=O)O)c(O)c1	-0.5 (inactive)
O=C1c2cccc3c(O)ccc(c23)C(=O)N1Cc1ccccc1	3 (inactive)

Structure (SMILES)	manual score
CC12CN(Cc3ccccc3)CC(C)(CN(Cc3ccccc3)C1)C2=NO	0 (inactive)
S=C(Nc1ccc(Oc2ccccc2)cc1)NC1CCCC1	0 (inactive)
COc1ccc(CN(C)CC(=O)NC(=O)NCc2ccccc2)cc1OC	0 (inactive)
CN(C)Cc1c(O)ccc2occ(C(O)c3ccccc3)c12 (stereo not given)	0 (inactive)
COC(=O)C(C)N(C(=O)c1cccc(Cl)c1)c1c(C)cccc1C (stereo not given)	-1 (active)
CCn1c(=O)cc(OCC(=O)Nc2cccc(C)n2)c2ccccc21	0 (inactive)
COC(=O)c1sc(NC(=S)NC(=O)c2ccccc2Cl)nc1C	1 (active)
CSc1nc(-c2ccccc2)[nH]c(=S)c1C(C)=O	1 (active)
COc1ccc(-c2nnc(CSc3nc4ccccc4c(=O)n3C)o2)cc1OC	-1 (active)
CCCn1c(SCc2nc3sc(C)c(C)c3c(=O)[nH]2)nc2ccccc2c1=O	1 (active)
COc1cccc(C(=O)NCc2cn3ccsc3n2)c1	0 (inactive)
O=C(c1ccc(COc2c(F)c(F)c(F)c(F)c2F)o1)N1CCN(Cc2ccc3c(c2)OCO3)CC1	0 (inactive)
COc1ccc(/C=C/C(=O)c2cc(Br)ccc(=O)c2O)cc1	1 (active)
O=c1c2cc(Cl)ccc2[nH]c(=S)n1Cc1ccco1	1 (active)
O=C(CSc1nc2ccccc2n1CCc1ccccc1)N1CCOCC1	0 (inactive)
CC1CCCCC1n1c(=S)[nH]c2ccccc2c1=O (stereo not given)	1 (active)
CCOc1ccc2nc(NC(=O)C(CC)Sc3nc(C)cc(=O)[nH]3)sc2c1 (stereo not given)	-1 (active)
Cc1ccccc1-c1nc(CS(=O)(=O)CC(=O)NCCCN2CCCC2)c(C)o1	0 (inactive)
S=C(N/N=C/c1ccccc1)N1CCOCC1	1 (active)
CCOc1ccccc1-c1c2cc(O)c(=O)cc-2oc2cc(O)c(O)cc12	0 (inactive)
CC12CCC(C(=O)N(CSC(=S)N/N=C\c3ccccc3O)C1=O)C2(C)C (stereo not given)	1 (active)
Cc1ccc(C2CC2C(=O)NNC(=S)Nc2cccc(C)c2)cc1 (stereo not given)	1 (active)
Cc1cccc(NC(=S)NNC(=O)c2sccc2C)c1	1 (active)
Cc1ccc(C(C(=O)NC2CCCC2)N2CCCC(C)C2)cc1 (stereo not given)	0 (inactive)
